# Laboratory results published in PubChem BioAssay (EPA / NIEHS).
# Active and inactive are the calls of the source. How the source made its calls: active means hit-call score of the fitted dose curve at least 0.9, where 1 is the maximum; inactive means score below 0.9.
# What was measured:
# Conditions in all cases: mRNA level, 48 h; actives raise or lower the signal
# [1] = read-out: Cytochrome P450 4A22 (Homo sapiens) (UniProt Q5TCH4); assay: LTEA_HepaRG_CYP4A22: Life Technologies and Expression Analysis (LTEA) Assay for Cytochrome P450 4A22 (CYP4A22) using HepaRG (AID 2283495)
# Method in brief: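 HepaRG, 48 h post-plating -> serum-free induction medium; dosed 48 h, duplicate, 8 conc. (100 uM top, half-log), 0.5% DMSO. Readout: CYP4A22 mRNA by qRT-PCR, ACTB/GAPDH/POLR2A normalization; gain/loss fit relative to DMSO.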
# [2] = read-out: Cytochrome P450 7A1 (Homo sapiens) (UniProt P22680); assay: LTEA_HepaRG_CYP7A1: Life Technologies and Expression Analysis (LTEA) Assay for Cytochrome P450 7A1 (CYP7A1) using HepaRG (AID 2283496)
# Method in brief: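 Using 0.5% DMSO as vehicle and baseline, chemicals were tested in duplicate over an 8-point range from 100 uM on HepaRG cells for 48 h; qRT-PCR signals were normalised to ACTB, GAPDH and POLR2A.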
# [3] = read-out: Glutathione S-Transferase (GSTA2), GSTA2 (gene 2939); assay: LTEA_HepaRG_GSTA2: Life Technologies and Expression Analysis (LTEA) Assay for Glutathione S-Transferase (GSTA2) using HepaRG (AID 2283497)
# Method in brief: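 qRT-PCR readout of GSTA2 transcript, normalized to three housekeeping genes, fitted bidirectionally against 0.5% DMSO baseline. Differentiated HepaRG cells received compound for 48 h at 8 concentrations (top 100 uM, half-log steps).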
# [4] = read-out: Glutamate-cysteine ligase catalytic (GCLC), GCLC (gene 2729); assay: LTEA_HepaRG_GCLC: Life Technologies and Expression Analysis (LTEA) Assay for Glutamate-cysteine ligase catalytic (GCLC) using HepaRG (AID 2283498)
# Method in brief: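 HepaRG, 48 h exposure, 8-pt half-log series from 100 uM, 0.5% DMSO vehicle; TaqMan qRT-PCR for GCLC mRNA, housekeeping-normalized; bidirectional curve fit vs DMSO baseline.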
# [5] = read-out: growth arrest and DNA damage 45 (GADD45G), GADD45G (gene 10912); assay: LTEA_HepaRG_GADD45G: Life Technologies and Expression Analysis (LTEA) Assay for growth arrest and DNA damage 45 (GADD45G) using HepaRG (AID 2283499)
# Method in brief: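 HepaRG, 48 h exposure, top 100 uM, half-log 8-point series, 0.5% DMSO vehicle, duplicates. Readout: GADD45G transcript by qRT-PCR (Fluidigm array), housekeeping-normalised (ACTB/GAPDH/POLR2A). Bidirectional curve fit vs DMSO baseline.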
# [6] = read-out: Glutamate-cysteine ligase regulatory (GCLM), GCLM (gene 2730); assay: LTEA_HepaRG_GCLM: Life Technologies and Expression Analysis (LTEA) Assay for Glutamate-cysteine ligase regulatory (GCLM) using HepaRG (AID 2283500)
# Method in brief: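 HepaRG, 48 h dosing, 100 uM top, half-log x8, 0.5% DMSO vehicle. Readout: GCLM mRNA by TaqMan qRT-PCR, housekeeping-normalized (ACTB/GAPDH/POLR2A). Curves fit bidirectionally vs DMSO baseline.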
# [7] = read-out: Glutathione S-transferase M3 (GSTM3), GSTM3 (gene 2947); assay: LTEA_HepaRG_GSTM3: Life Technologies and Expression Analysis (LTEA) Assay for Glutathione S-transferase M3 (GSTM3) using HepaRG (AID 2283501)
# Method in brief: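 qRT-PCR read-out of GSTM3 transcript, normalized to three housekeeping genes, from human HepaRG cells after 48 h chemical exposure. Eight-point half-log series, top 100 uM, 0.5% DMSO vehicle; gain or loss fitted relative to DMSO baseline.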
# [8] = read-out: Heat shock 70 kDa protein 1 (HSPA1A), gene 3303; assay: LTEA_HepaRG_HSPA1A: Life Technologies and Expression Analysis (LTEA) Assay for Heat shock 70 kDa protein 1 (HSPA1A) using HepaRG (AID 2283502)
# Method in brief: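 HepaRG, 48 h exposure, 8-pt half-log CRC from 100 uM in 0.5% DMSO, duplicates. Readout: TaqMan qRT-PCR of HSPA1A mRNA, housekeeping-normalized (ACTB/GAPDH/POLR2A). Bidirectional fit vs 0.5% DMSO baseline.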
# [9] = read-out: Hypoxia-inducible factor 1-alpha (Homo sapiens) (UniProt Q16665); assay: LTEA_HepaRG_HIF1A: Life Technologies and Expression Analysis (LTEA) Assay for Hypoxia-inducible factor 1 (HIF1A) Trancription factor using HepaRG (AID 2283503)
# Method in brief: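 Gain- or loss-of-signal HIF1A mRNA changes are fitted against a DMSO baseline. HepaRG cultures receive eight concentrations, highest 100 uM, for 48 h in serum-free induction medium with 0.5% DMSO.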
# [10] = read-out: 3-Hydroxy-3-Methylglutaryl-CoA Synthase 2 (HMGCS2), HMGCS2 (gene 3158); assay: LTEA_HepaRG_HMGCS2: Life Technologies and Expression Analysis (LTEA) Assay for 3-Hydroxy-3-Methylglutaryl-CoA Synthase 2 (HMGCS2) using HepaRG (AID 2283504)
# Method in brief: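 qRT-PCR read-out of HMGCS2 transcript, normalised to three housekeeping genes, in HepaRG cells after 48 h chemical exposure. Eight-point curves from 100 uM, half-log dilutions, 0.5% DMSO vehicle; gain or loss fitted relative to DMSO baseline.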
# HGF (gene 3082) = assay: LTEA_HepaRG_HGF: Life Technologies and Expression Analysis (LTEA) Assay for Hepatocyte Growth Facto (HGF) using HepaRG (AID 2283505)
# Method in brief: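 HepaRG, 48 h dosing, 8-pt half-log series from 100 uM in 0.5% DMSO, duplicates. Readout: TaqMan qRT-PCR of HGF mRNA, housekeeping-normalized; bidirectional curve fit vs DMSO baseline.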
# [11] = read-out: Insulin Like Growth Factor 1 (IGF1), IGF1 (gene 3479); assay: LTEA_HepaRG_IGF1: Life Technologies and Expression Analysis (LTEA) Assay for Insulin Like Growth Factor 1 (IGF1) using HepaRG (AID 2283506)
# Method in brief: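 qRT-PCR readout of IGF1 mRNA, normalized to three housekeeping genes, after 48 h chemical exposure of HepaRG cells. Concentrations: 8-point half-log series, top 100 uM, 0.5% DMSO vehicle. Gain or loss fitted against DMSO baseline.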
# [12] = read-out: Intercellular Adhesion Molecule 1 (ICAM1), ICAM1 (gene 3383); assay: LTEA_HepaRG_ICAM1: Life Technologies and Expression Analysis (LTEA) Assay for Intercellular Adhesion Molecule 1 (ICAM1) using HepaRG (AID 2283507)
# Method in brief: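 HepaRG, 48 h exposure, 8-pt half-log series from 100 uM, 0.5% DMSO vehicle, duplicates. Readout: TaqMan qRT-PCR mRNA, housekeeping-normalized (ACTB/GAPDH/POLR2A). Bidirectional curve fit vs DMSO baseline.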
# [13] = read-out: Interleukin 6 (IL6), IL6 (gene 3569); assay: LTEA_HepaRG_IL6: Life Technologies and Expression Analysis (LTEA) Assay for Interleukin 6 (IL6) using HepaRG (AID 2283509)
# Method in brief: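 qRT-PCR read-out of IL6 transcript, normalized to three housekeeping genes, after 48 h chemical exposure of HepaRG cells; 8-point half-log series, top 100 uM, 0.5% DMSO vehicle. Bidirectional curve fitting against DMSO baseline.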
# [14] = read-out: Interleukin 6 Receptor (IL6R), IL6R (gene 3570); assay: LTEA_HepaRG_IL6R: Life Technologies and Expression Analysis (LTEA) Assay for Interleukin 6 Receptor (IL6R) using HepaRG (AID 2283510)
# Method in brief: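 HepaRG, 48 h exposure, 8-pt half-log series, top 100 uM, 0.5% DMSO vehicle, duplicates. Read-out: TaqMan qRT-PCR of IL6R transcript, housekeeping-gene normalized. Gain or loss fitted relative to DMSO baseline.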
# [15] = read-out: Potassium channel subfamily K member 1 (KCNK1), KCNK1 (gene 3775); assay: LTEA_HepaRG_KCNK1: Life Technologies and Expression Analysis (LTEA) Assay for Potassium channel subfamily K member 1 (KCNK1) using HepaRG (AID 2283511)
# Method in brief: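 HepaRG, 48 h exposure, 8-pt half-log series top 100 uM, 0.5% DMSO vehicle, duplicates. Readout: KCNK1 transcript by qRT-PCR (Fluidigm array), housekeeping-normalized; bidirectional curve fit relative to DMSO baseline.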
# [16] = read-out: Keratin 19 (KRT19), KRT19 (gene 3880); assay: LTEA_HepaRG_KRT19: Life Technologies and Expression Analysis (LTEA) Assay for Keratin 19 (KRT19) using HepaRG (AID 2283512)
# Method in brief: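 HepaRG, 48 h chemical exposure, 8-pt half-log CRC from 100 uM, 0.5% DMSO vehicle, duplicates. Readout: TaqMan qRT-PCR of KRT19 mRNA, housekeeping-normalized (ACTB/GAPDH/POLR2A). Bidirectional fit vs DMSO baseline.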
# [17] = read-out: JUN Transcription Factor, JUN (gene 3725); assay: LTEA_HepaRG_JUN: Life Technologies and Expression Analysis (LTEA) Assay for JUN Transcription Factor using HepaRG (AID 2283513)
# Method in brief: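 HepaRG, 48 h exposure, 8-pt half-log series top 100 uM, 0.5% DMSO, duplicate. JUN mRNA by qRT-PCR (Fluidigm), housekeeping-normalized (ACTB/GAPDH/POLR2A); bidirectional curve fit vs DMSO baseline.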
# [18] = read-out: Lipase C (LIPC), LIPC (gene 3990); assay: LTEA_HepaRG_LIPC: Life Technologies and Expression Analysis (LTEA) Assay for Lipase C (LIPC) using HepaRG (AID 2283514)
# Method in brief: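 HepaRG, 48 h exposure, 8-pt half-log series from 100 uM in 0.5% DMSO, duplicates. Readout: LIPC mRNA by Fluidigm qRT-PCR, housekeeping-normalized (ACTB/GAPDH/POLR2A). Gain or loss fitted bidirectionally against DMSO baseline.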
# Hypoxia-inducible factor 1-alpha (Homo sapiens), sequence (Q16665 whole entry, looked up): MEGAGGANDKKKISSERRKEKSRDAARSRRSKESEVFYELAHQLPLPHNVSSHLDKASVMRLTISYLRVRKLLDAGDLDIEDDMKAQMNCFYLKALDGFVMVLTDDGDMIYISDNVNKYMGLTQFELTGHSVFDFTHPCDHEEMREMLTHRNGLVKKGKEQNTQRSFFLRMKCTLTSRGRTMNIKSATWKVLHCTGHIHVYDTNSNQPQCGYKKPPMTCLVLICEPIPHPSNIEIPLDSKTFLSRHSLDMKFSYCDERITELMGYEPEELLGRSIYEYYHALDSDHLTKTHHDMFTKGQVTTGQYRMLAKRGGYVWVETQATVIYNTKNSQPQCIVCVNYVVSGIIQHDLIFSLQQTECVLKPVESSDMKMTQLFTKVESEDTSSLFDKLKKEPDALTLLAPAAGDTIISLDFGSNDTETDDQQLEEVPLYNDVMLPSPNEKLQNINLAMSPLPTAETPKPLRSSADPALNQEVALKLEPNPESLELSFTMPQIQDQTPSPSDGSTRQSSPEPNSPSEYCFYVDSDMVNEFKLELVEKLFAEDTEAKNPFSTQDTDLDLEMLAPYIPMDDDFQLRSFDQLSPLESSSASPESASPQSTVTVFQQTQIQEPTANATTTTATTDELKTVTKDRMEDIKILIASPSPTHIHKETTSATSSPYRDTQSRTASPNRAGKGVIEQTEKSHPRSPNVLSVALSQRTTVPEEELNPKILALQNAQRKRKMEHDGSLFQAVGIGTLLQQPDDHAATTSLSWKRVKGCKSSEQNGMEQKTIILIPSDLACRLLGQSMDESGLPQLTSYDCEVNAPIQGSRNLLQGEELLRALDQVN
structure (smiles),measurement,setting,value
CCCCCOC(=O)COc1cc(N2C(=O)C3=C(CCCC3)C2=O)c(F)cc1Cl,outcome,[1],inactive
same,outcome,[2],inactive
same,outcome,[3],inactive
same,outcome,[4],inactive
same,outcome,[5],inactive
same,outcome,[6],inactive
same,outcome,[7],inactive
same,outcome,[8],inactive
same,outcome,[9],inactive
same,outcome,[10],inactive
same,outcome,HGF (gene 3082),inactive
same,outcome,[11],inactive
same,outcome,[12],inactive
same,outcome,[13],inactive
same,outcome,[14],inactive
same,outcome,[15],inactive
same,outcome,[16],inactive
same,outcome,[17],inactive
same,outcome,[18],inactive
C#C[C@]1(O)CC[C@H]2[C@@H]3CCC4=CC(=O)CC[C@@H]4[C@H]3CC[C@@]21CC,outcome,[1],inactive
same,AC50,[2],0.056 µM (active)
same,outcome,[3],inactive
same,outcome,[4],inactive
same,outcome,[5],inactive
same,outcome,[6],inactive
same,outcome,[7],inactive
same,outcome,[8],inactive
same,outcome,[9],inactive
same,outcome,[10],inactive
same,outcome,HGF (gene 3082),inactive
same,outcome,[11],inactive
same,outcome,[12],inactive
same,AC50,[13],0.0379 µM (active)
same,outcome,[14],inactive
same,outcome,[16],inactive
same,outcome,[17],inactive
same,outcome,[18],inactive
CCOC(=O)C(C)Oc1ccc(Oc2cnc3cc(Cl)ccc3n2)cc1 (stereo not given),AC50,[1],43 µM (active)
same,AC50,[2],9.27 µM (active)
same,AC50,[3],15 µM (active)
same,outcome,[4],inactive
same,outcome,[5],inactive
same,outcome,[6],inactive
same,outcome,[7],inactive
same,outcome,[8],inactive
same,outcome,[9],inactive
same,outcome,[10],inactive
same,outcome,HGF (gene 3082),inactive
same,AC50,[11],1.06 µM (active)
same,outcome,[12],inactive
same,outcome,[13],inactive
same,outcome,[14],inactive
same,outcome,[15],inactive
same,outcome,[16],inactive
same,outcome,[17],inactive
same,outcome,[18],inactive
CCSC(=O)N(CC(C)C)CC(C)C,outcome,[1],inactive
same,outcome,[2],inactive
same,outcome,[3],inactive
same,outcome,[4],inactive
same,outcome,[5],inactive
same,outcome,[6],inactive
same,outcome,[7],inactive
same,outcome,[8],inactive
same,outcome,[9],inactive
same,outcome,[10],inactive
same,outcome,HGF (gene 3082),inactive
same,outcome,[11],inactive
same,outcome,[12],inactive
same,outcome,[13],inactive
same,outcome,[14],inactive
same,outcome,[15],inactive
same,outcome,[16],inactive
same,outcome,[17],inactive
same,outcome,[18],inactive
